From PubChem BioAssay (NCI)
Several values for one entry are separate records, joined by “and”; a condition that tells them apart may be missing. Identical values can stand only once. About 79,000 compounds went through this panel and 15% of them were active in at least one assay; those are over-represented in the sample as a whole. Some structures have more than one record in an assay (separate samples or runs), and their calls can disagree. Activity calls are given as the source filed them. Cut-off read from the data, not from the text of the source: active = growth inhibition above about 70%; inactive = the rest.

Assays:
[1] = NCI Yeast Anticancer Drug Screen. Data for the rad52 strain (AID 147);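 note: 0% = growth of vehicle-treated control cultures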; conditions: S. cerevisiae rad52 mutant growth inhibition, stronger effect = higher value
In short: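 Here a repair-compromised yeast strain receives each compound; its growth is then quantified and normalised to vehicle-only controls.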

[2] = NCI Yeast Anticancer Drug Screen. Data for the wt1 strain (AID 149);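 note: 0% = growth of vehicle-treated wt1 cultures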; conditions: S. cerevisiae wt1 strain (SPY 50644) growth inhibition, stronger effect = higher value
In short: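 Compounds are added to wt1 yeast cultures. Growth is then measured. Inhibition is expressed relative to vehicle-treated controls.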

[3] = NCI Yeast Anticancer Drug Screen. Data for the rad50EPP+ strain (AID 151);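 note: 0% = growth of vehicle-treated control cultures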; conditions: S. cerevisiae rad50 mutant strain, stronger effect = higher value
In short: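 Read-out is yeast growth inhibition relative to vehicle; cells used were the rad50EPP+ strain.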

[4] = NCI Yeast Anticancer Drug Screen. Data for the mgt1 strain (AID 153); conditions: S. cerevisiae mgt1 mutant growth inhibition, stronger effect = higher value
In short: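 Measured: inhibition of mgt1 yeast growth by compound, normalized to vehicle-treated cultures.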

[5] = NCI Yeast Anticancer Drug Screen. Data for the rad50 strain (AID 155);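 note: 0% = growth of vehicle-only cultures of the same strain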; conditions: S. cerevisiae rad50 strain growth inhibition, stronger effect = higher value
In short: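 Inhibition values express reduced yeast growth in compound-treated cultures relative to vehicle-treated controls.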

[6] = NCI Yeast Anticancer Drug Screen. Data for the mec2-1 strain (AID 157); conditions: S. cerevisiae mec2-1 strain, stronger effect = higher value
In short: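 Using mec2-1 yeast: add compound, measure growth, express inhibition versus vehicle-treated cultures.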

[7] = NCI Yeast Anticancer Drug Screen. Data for the rad14 strain (AID 159);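 note: 0% = growth of vehicle-treated control cultures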; conditions: S. cerevisiae rad14 strain growth inhibition, stronger effect = higher value
In short: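 A mutant yeast strain defective in DNA damage repair is treated with compound; inhibition of its growth is scored against untreated, vehicle-exposed cultures.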

[8] = NCI Yeast Anticancer Drug Screen. Data for the sgs1 mgt1 strain (AID 161);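 note: 0% = growth of cultures given vehicle only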; conditions: S. cerevisiae sgs1 mgt1 strain, stronger effect = higher value
In short: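 Compounds are added to genetically altered yeast, and growth is compared with cultures given vehicle alone to give percent inhibition.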

[9] = NCI Yeast Anticancer Drug Screen. Data for the CLN2oe strain (AID 163);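 note: 0% = growth of vehicle-only control cultures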; conditions: S. cerevisiae CLN2oe strain, stronger effect = higher value
In short: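 Whole-cell yeast growth assay. A strain engineered for altered cell-cycle control received compound, and inhibition relative to vehicle-treated cultures was recorded.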

[10] = NCI Yeast Anticancer Drug Screen. Data for the cln2 rad14 strain (AID 165);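 note: 0% = growth equal to vehicle treated cultures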; conditions: S. cerevisiae cln2 rad14 strain, stronger effect = higher value
In short: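 Yeast strain cln2 rad14, bearing defects in cell cycle control and DNA repair, serves as the test system; values reflect growth inhibition compared with vehicle.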

[11] = NCI Yeast Anticancer Drug Screen. Data for the bub3 strain (AID 167); conditions: S. cerevisiae bub3 mutant strain, stronger effect = higher value
In short: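 Steps: expose the mutant yeast strain to compound; grow alongside vehicle-treated cultures; measure growth; express inhibition against the vehicle cultures.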

[12] = NCI Yeast Anticancer Drug Screen. Data for the sgs1 strain (AID 173);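 note: 0% = growth of vehicle-only control cultures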; conditions: S. cerevisiae sgs1 mutant, stronger effect = higher value
In short: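 A genetically defined yeast mutant is incubated with the test compound, and its growth is compared to that of the same strain given vehicle.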

[13] = NCI Yeast Anticancer Drug Screen. Data for the mlh1 rad18 strain (AID 175); conditions: S. cerevisiae mlh1 rad18 strain growth inhibition, stronger effect = higher value
In short: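 Steps: expose repair-defective yeast to compound; measure growth; express inhibition against vehicle-treated controls.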

[14] = NCI Yeast Anticancer Drug Screen. Data for the rad18 strain (AID 177); conditions: S. cerevisiae rad18 mutant growth inhibition, stronger effect = higher value
In short: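 Measured value is growth inhibition of a yeast strain bearing a DNA repair alteration, referenced to vehicle-treated cells.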

[15] = NCI Yeast Anticancer Drug Screen. Data for the wt2 strain (AID 169);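 note: 0% = growth of vehicle-treated yeast cultures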; conditions: S. cerevisiae wt2 strain growth inhibition, stronger effect = higher value
In short: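 Treated yeast vs. vehicle-treated yeast: growth inhibition determined.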

[16] = NCI Yeast Anticancer Drug Screen. Data for the mlh1 strain (AID 171);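 note: 0% = growth of vehicle-treated control cultures of the same strain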; conditions: S. cerevisiae mlh1 strain growth inhibition, stronger effect = higher value
In short: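 A yeast strain with a defined genetic lesion serves as the test organism. Cultures receive compound or vehicle, and growth is measured.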

[17] = at 5.0 µM (retest, dose inferred, filed as 0.5)
[18] = at 50.0 µM (retest, dose inferred, filed as 5.0)

Measured: growth inhibition

CCOC(=O)c1[nH]cc(C)c1-c1cccn1-c1ccc(Cl)cc1[N+](=O)[O-]
active: [1]; at 100.0 µM 89% | [2]; at 100.0 µM 80% | [4]; at 100.0 µM 96% | [5]; at 100.0 µM 90% | [6]; at 100.0 µM 85% | [7]; at 100.0 µM 90% | [8]; [18] 87% | [9]; at 100.0 µM 92% | [11]; at 100.0 µM 91% | [12]; at 100.0 µM 95% | [14]; at 100.0 µM 89%
inactive: [1]; at 1.2 µM 13% | [1]; at 3.7 µM 19% | [1]; at 11.0 µM 27% | [1]; at 33.0 µM 25% | [2]; at 1.2 µM 16% | [2]; at 3.7 µM 6% | [2]; at 11.0 µM 16% | [2]; at 33.0 µM 12% | [3]; at 1.2 µM 22% | [3]; at 3.7 µM 30% | [3]; at 11.0 µM 32% | [3]; at 33.0 µM 32% | [3]; at 100.0 µM 55% | [4]; at 1.2 µM 3% | [4]; at 3.7 µM 17% | [4]; at 11.0 µM 20% | [4]; at 33.0 µM 48% | [5]; at 1.2 µM 1% | [5]; at 3.7 µM 8% | [5]; [17] 13% | [5]; at 11.0 µM 14% | [5]; at 33.0 µM 19% | [5]; [18] 43% | [5]; at 50.0 µM 32.5% | [6]; at 1.2 µM 4% | [6]; at 3.7 µM 15% | [6]; [17] 3% | [6]; at 11.0 µM -7% | [6]; at 33.0 µM 14% | [6]; [18] 48% | [6]; at 50.0 µM 46.1% | [7]; at 1.2 µM 21% | [7]; at 3.7 µM 15% | [7]; at 11.0 µM 16% | [7]; at 33.0 µM 31% | [8]; [17] 8% | [8]; at 50.0 µM 64.1% | [9]; at 1.2 µM -7% | [9]; at 3.7 µM -16% | [9]; at 11.0 µM -4% | [9]; at 33.0 µM -5% | [10]; [17] 11% | [10]; [18] 67% | [10]; at 50.0 µM 21.3% | [11]; at 1.2 µM 15% | [11]; at 3.7 µM 13% | [11]; [17] 9% | [11]; at 11.0 µM 12% | [11]; at 33.0 µM 32% | [11]; [18] 68% | [11]; at 50.0 µM 28.8% | [12]; at 1.2 µM 17% | [12]; at 3.7 µM 22% | [12]; at 11.0 µM 21% | [12]; at 33.0 µM 49% | [13]; [17] 11% | [13]; [18] 65% | [13]; at 50.0 µM 39.7% | [14]; at 1.2 µM 23% | [14]; at 3.7 µM 6% | [14]; at 11.0 µM 7% | [14]; at 33.0 µM 25%

CC1=CC(=C(c2ccc(N)cc2)c2ccc(N)cc2)C=CC1=N
active: [1]; at 100.0 µM 91% | [4]; at 100.0 µM 76% | [5]; at 100.0 µM 82% | [6]; [18] 89% and 80% | [6]; at 100.0 µM 73% | [7]; at 100.0 µM 74% | [9]; at 100.0 µM 78% | [11]; [18] 90% and 76% | [11]; at 100.0 µM 88% | [15]; at 100.0 µM 94% | [16]; at 100.0 µM 81% | [12]; at 100.0 µM 77% | [14]; at 100.0 µM 81%
38% (inactive) and 93% (active): [5]; [18]
54% (inactive) and 75% (active): [13]; [18]
inactive: [1]; at 1.2 µM 20% | [1]; at 3.7 µM 49% | [1]; at 11.0 µM 47% | [1]; at 33.0 µM 32% | [2]; at 1.2 µM 0% | [2]; at 3.7 µM -1% | [2]; at 11.0 µM 7% | [2]; at 33.0 µM 2% | [2]; at 100.0 µM 19% | [3]; at 1.2 µM 15% | [3]; at 3.7 µM 22% | [3]; at 11.0 µM 20% | [3]; at 33.0 µM 29% | [3]; at 100.0 µM 51% | [4]; at 1.2 µM -9% | [4]; at 3.7 µM 1% | [4]; at 11.0 µM -8% | [4]; at 33.0 µM 4% | [5]; at 1.2 µM -2% | [5]; at 3.7 µM 17% | [5]; [17] 21% and 1% | [5]; at 11.0 µM 17% | [5]; at 33.0 µM 7% | [5]; at 50.0 µM 32.7% and 35.3% | [6]; at 1.2 µM 7% | [6]; at 3.7 µM 2% | [6]; [17] 14% and -7% | [6]; at 11.0 µM -1% | [6]; at 33.0 µM -6% | [6]; at 50.0 µM 58.7% and 12.3% | [7]; at 1.2 µM -9% | [7]; at 3.7 µM 0% | [7]; at 11.0 µM -4% | [7]; at 33.0 µM -4% | [9]; at 1.2 µM 22% | [9]; at 3.7 µM 43% | [9]; at 11.0 µM 39% | [9]; at 33.0 µM 23% | [10]; [17] 1% and -1% | [10]; [18] 42% and 61% | [10]; at 50.0 µM 34% and -84.5% | [11]; at 1.2 µM -12% | [11]; at 3.7 µM 8% | [11]; [17] 18% and -1% | [11]; at 11.0 µM 8% | [11]; at 33.0 µM 12% | [11]; at 50.0 µM 58.8% and 24.9% | [15]; at 1.2 µM -18% | [15]; at 3.7 µM -13% | [15]; at 11.0 µM -12% | [15]; at 33.0 µM -6% | [16]; at 1.2 µM 1% | [16]; at 3.7 µM -4% | [16]; at 11.0 µM 1% | [16]; at 33.0 µM -3% | [12]; at 1.2 µM 11% | [12]; at 3.7 µM 18% | [12]; at 11.0 µM 4% | [12]; at 33.0 µM 11% | [13]; [17] 9% and -3% | [13]; at 50.0 µM 66% and 61.9% | [14]; at 1.2 µM 6% | [14]; at 3.7 µM 4% | [14]; at 11.0 µM -22% | [14]; at 33.0 µM 9%
